Measured values reported in PubChem BioAssay (NCI).
About 79,000 compounds went through this panel and 15% of them were active in at least one assay; those are over-represented in the sample as a whole. Values without a mark were called inactive. Active and inactive are the calls of the source. Rule as the data show it: active = growth inhibition above about 70%; inactive = the rest.

Columns and labels:
[1] = NCI Yeast Anticancer Drug Screen. Data for the sgs1 strain (AID 173);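 also: 0% = growth of vehicle-only control cultures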; conditions: S. cerevisiae sgs1 mutant, stronger effect = higher value
In short: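 Treat defined-mutant yeast with compound; measure growth; calculate inhibition relative to vehicle-treated cells.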

[2] = NCI Yeast Anticancer Drug Screen. Data for the mlh1 rad18 strain (AID 175); conditions: S. cerevisiae mlh1 rad18 strain growth inhibition, stronger effect = higher value
In short: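 Test agents were incubated with a yeast strain of defined genotype (DNA damage repair defect). Inhibition of growth was derived by comparison with vehicle-exposed cultures.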

[3] = NCI Yeast Anticancer Drug Screen. Data for the rad18 strain (AID 177); conditions: S. cerevisiae rad18 mutant growth inhibition, stronger effect = higher value
In short: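 A genetically defined yeast mutant impaired in DNA damage repair was treated with test compounds, then its growth was measured against cultures receiving vehicle alone.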

[4] = NCI Yeast Anticancer Drug Screen. Data for the rad52 strain (AID 147);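 also: 0% = growth of vehicle-treated control cultures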; conditions: S. cerevisiae rad52 mutant growth inhibition, stronger effect = higher value
In short: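 Screen used a yeast mutant impaired in DNA repair. After compound exposure, growth was measured. Values reflect inhibition compared with vehicle-treated cells.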

[5] = NCI Yeast Anticancer Drug Screen. Data for the rad50EPP+ strain (AID 151);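 also: 0% = growth of vehicle-treated control cultures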; conditions: S. cerevisiae rad50 mutant strain, stronger effect = higher value
In short: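 Exposing the rad50EPP+ strain to each compound, growth was compared with vehicle-only cultures to give inhibition.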

[6] = NCI Yeast Anticancer Drug Screen. Data for the mgt1 strain (AID 153); conditions: S. cerevisiae mgt1 mutant growth inhibition, stronger effect = higher value
In short: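 Genetically defined yeast (mgt1) treated with compound; inhibition of growth expressed against vehicle-treated controls.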

[7] = NCI Yeast Anticancer Drug Screen. Data for the rad50 strain (AID 155);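 also: 0% = growth of vehicle-only cultures of the same strain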; conditions: S. cerevisiae rad50 strain growth inhibition, stronger effect = higher value
In short: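 Compounds were tested on a yeast strain with an engineered DNA damage repair alteration; the reported value is growth inhibition normalised to vehicle treatment.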

[8] = NCI Yeast Anticancer Drug Screen. Data for the mec2-1 strain (AID 157); conditions: S. cerevisiae mec2-1 strain, stronger effect = higher value
In short: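 Readout is yeast growth inhibition, normalised to vehicle-treated controls, in the mec2-1 strain exposed to compound.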

[9] = NCI Yeast Anticancer Drug Screen. Data for the rad14 strain (AID 159);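 also: 0% = growth of vehicle-treated control cultures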; conditions: S. cerevisiae rad14 strain growth inhibition, stronger effect = higher value
In short: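 Compound-treated yeast with a defined DNA-repair lesion; growth inhibition normalised to vehicle-treated cultures.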

[10] = NCI Yeast Anticancer Drug Screen. Data for the sgs1 mgt1 strain (AID 161);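 also: 0% = growth of cultures given vehicle only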; conditions: S. cerevisiae sgs1 mgt1 strain, stronger effect = higher value
In short: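 Growth of a repair-deficient yeast mutant was monitored after compound treatment and expressed as inhibition relative to vehicle-treated cultures.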

[11] = NCI Yeast Anticancer Drug Screen. Data for the CLN2oe strain (AID 163);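 also: 0% = growth of vehicle-only control cultures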; conditions: S. cerevisiae CLN2oe strain, stronger effect = higher value
In short: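 Values reflect how much compound exposure reduced yeast growth, referenced to vehicle-exposed cells. Assay organism is a strain with a defined genetic change affecting cell-cycle control.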

[12] = NCI Yeast Anticancer Drug Screen. Data for the cln2 rad14 strain (AID 165);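 also: 0% = growth equal to vehicle treated cultures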; conditions: S. cerevisiae cln2 rad14 strain, stronger effect = higher value
In short: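 Relative to vehicle controls, growth inhibition of compound-treated cln2 rad14 yeast was recorded.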

[13] = NCI Yeast Anticancer Drug Screen. Data for the bub3 strain (AID 167); conditions: S. cerevisiae bub3 mutant strain, stronger effect = higher value
In short: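 Growth of a checkpoint-deficient yeast mutant is measured after compound exposure. Values represent inhibition relative to vehicle.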

[14] = NCI Yeast Anticancer Drug Screen. Data for the wt2 strain (AID 169);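 also: 0% = growth of vehicle-treated yeast cultures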; conditions: S. cerevisiae wt2 strain growth inhibition, stronger effect = higher value
In short: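 Values express reduction in yeast growth under compound treatment, referenced to vehicle-treated cells.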

[15] = NCI Yeast Anticancer Drug Screen. Data for the mlh1 strain (AID 171);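 also: 0% = growth of vehicle-treated control cultures of the same strain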; conditions: S. cerevisiae mlh1 strain growth inhibition, stronger effect = higher value
In short: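 Steps: expose the defined-mutant yeast strain to compound; expose a parallel culture to vehicle; measure growth; express compound effect as inhibition relative to the vehicle culture.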

[16] = NCI Yeast Anticancer Drug Screen. Data for the wt1 strain (AID 149);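 also: 0% = growth of vehicle-treated wt1 cultures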; conditions: S. cerevisiae wt1 strain (SPY 50644) growth inhibition, stronger effect = higher value
In short: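 Readout: yeast growth inhibition, normalised to vehicle controls, in the wt1 strain exposed to test compounds.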

[17] = at 5.0 µM (retest, dose inferred, filed as 0.5)
[18] = at 50.0 µM (retest, dose inferred, filed as 5.0)

O=C(Nc1ccc(Cl)cc1)OCC#CCCl
growth inhibition ([1]; at 1.2 µM): 93% (active)
growth inhibition ([1]; at 3.7 µM): 96% (active)
growth inhibition ([1]; at 11.0 µM): 98% (active)
growth inhibition ([1]; at 33.0 µM): 98% (active)
growth inhibition ([1]; at 100.0 µM): 98% (active)
growth inhibition [2, 17]: 9%
growth inhibition [2, 18]: 46%
growth inhibition ([2]; at 50.0 µM): 6.8%
growth inhibition ([3]; at 1.2 µM): -5%
growth inhibition ([3]; at 3.7 µM): 6%
growth inhibition ([3]; at 11.0 µM): 11%
growth inhibition ([3]; at 33.0 µM): 10%
growth inhibition ([3]; at 100.0 µM): 52%

CN(C)CCn1c2c3ccccc3ccc2c2oc(=O)c3ccccc3c21
growth inhibition ([4]; at 1.2 µM): 24%
growth inhibition ([4]; at 3.7 µM): 21%
growth inhibition ([4]; at 11.0 µM): 94% (active)
growth inhibition ([4]; at 33.0 µM): 98% (active)
growth inhibition ([4]; at 100.0 µM): 97% (active)
growth inhibition ([5]; at 1.2 µM): 19%
growth inhibition ([5]; at 3.7 µM): 54%
growth inhibition ([5]; at 11.0 µM): 94% (active)
growth inhibition ([5]; at 33.0 µM): 97% (active)
growth inhibition ([5]; at 100.0 µM): 94% (active)
growth inhibition ([6]; at 1.2 µM): -7%
growth inhibition ([6]; at 3.7 µM): 10%
growth inhibition ([6]; at 11.0 µM): 49%
growth inhibition ([6]; at 33.0 µM): 96% (active)
growth inhibition ([6]; at 100.0 µM): 93% (active)
growth inhibition ([7]; at 1.2 µM): 21%
growth inhibition ([7]; at 3.7 µM): 51%
growth inhibition [7, 17]: 52%
growth inhibition ([7]; at 11.0 µM): 93% (active)
growth inhibition ([7]; at 33.0 µM): 97% (active)
growth inhibition [7, 18]: 95% (active)
growth inhibition ([7]; at 50.0 µM): 86.5% (active)
growth inhibition ([7]; at 100.0 µM): 92% (active)
growth inhibition ([8]; at 1.2 µM): 17%
growth inhibition ([8]; at 3.7 µM): 12%
growth inhibition [8, 17]: -12%
growth inhibition ([8]; at 11.0 µM): 40%
growth inhibition ([8]; at 33.0 µM): 95% (active)
growth inhibition [8, 18]: 98% (active)
growth inhibition ([8]; at 50.0 µM): 88.3% (active)
growth inhibition ([8]; at 100.0 µM): 91% (active)
growth inhibition ([9]; at 1.2 µM): 3%
growth inhibition ([9]; at 3.7 µM): -2%
growth inhibition ([9]; at 11.0 µM): 35%
growth inhibition ([9]; at 33.0 µM): 95% (active)
growth inhibition ([9]; at 100.0 µM): 91% (active)
growth inhibition [10, 17]: -1%
growth inhibition [10, 18]: 93% (active)
growth inhibition ([10]; at 50.0 µM): 89% (active)
growth inhibition ([11]; at 1.2 µM): -2%
growth inhibition ([11]; at 3.7 µM): -3%
growth inhibition ([11]; at 11.0 µM): 36%
growth inhibition ([11]; at 33.0 µM): 90% (active)
growth inhibition ([11]; at 100.0 µM): 89% (active)
growth inhibition [12, 17]: 4%
growth inhibition [12, 18]: 93% (active)
growth inhibition ([12]; at 50.0 µM): 84.5% (active)
growth inhibition ([13]; at 1.2 µM): -8%
growth inhibition ([13]; at 3.7 µM): 10%
growth inhibition [13, 17]: 3%
growth inhibition ([13]; at 11.0 µM): 19%
growth inhibition ([13]; at 33.0 µM): 93% (active)
growth inhibition [13, 18]: 95% (active)
growth inhibition ([13]; at 50.0 µM): 86.8% (active)
growth inhibition ([13]; at 100.0 µM): 95% (active)
growth inhibition ([14]; at 1.2 µM): 12%
growth inhibition ([14]; at 3.7 µM): 3%
growth inhibition ([14]; at 11.0 µM): 41%
growth inhibition ([14]; at 33.0 µM): 95% (active)
growth inhibition ([14]; at 100.0 µM): 95% (active)
growth inhibition ([15]; at 1.2 µM): -10%
growth inhibition ([15]; at 3.7 µM): -6%
growth inhibition ([15]; at 11.0 µM): 42%
growth inhibition ([15]; at 33.0 µM): 95% (active)
growth inhibition ([15]; at 100.0 µM): 92% (active)
growth inhibition [2, 17]: 10%
growth inhibition [2, 18]: 96% (active)
growth inhibition ([2]; at 50.0 µM): 82.7% (active)
growth inhibition ([3]; at 1.2 µM): 0%
growth inhibition ([3]; at 3.7 µM): -7%
growth inhibition ([3]; at 11.0 µM): 53%
growth inhibition ([3]; at 33.0 µM): 94% (active)
growth inhibition ([3]; at 100.0 µM): 91% (active)

CC(CC(C)(C)[N+](C)(C)C)[N+](C)(C)C (centres undefined)
growth inhibition ([16]; at 1.2 µM): 3%
growth inhibition ([16]; at 3.7 µM): -2%
growth inhibition ([16]; at 11.0 µM): -3%
growth inhibition ([16]; at 33.0 µM): -3%
growth inhibition ([16]; at 100.0 µM): 0%
growth inhibition ([5]; at 1.2 µM): -1%
growth inhibition ([5]; at 3.7 µM): 1%
growth inhibition ([5]; at 11.0 µM): 1%
growth inhibition ([5]; at 33.0 µM): 4%
growth inhibition ([5]; at 100.0 µM): -1%
growth inhibition ([6]; at 1.2 µM): -1%
growth inhibition ([6]; at 3.7 µM): 1%
growth inhibition ([6]; at 11.0 µM): 2%
growth inhibition ([6]; at 33.0 µM): 1%
growth inhibition ([6]; at 100.0 µM): 0%
growth inhibition ([7]; at 1.2 µM): 1%
growth inhibition ([7]; at 3.7 µM): 1%
growth inhibition [7, 17]: 25%
growth inhibition ([7]; at 11.0 µM): 2%
growth inhibition ([7]; at 33.0 µM): 2%
growth inhibition [7, 18]: 95% (active)
growth inhibition ([7]; at 50.0 µM): 92.8% (active)
growth inhibition ([7]; at 100.0 µM): 0%
growth inhibition ([8]; at 1.2 µM): 5%
growth inhibition ([8]; at 3.7 µM): -11%
growth inhibition [8, 17]: 19%
growth inhibition ([8]; at 11.0 µM): -4%
growth inhibition ([8]; at 33.0 µM): 2%
growth inhibition [8, 18]: 97% (active)
growth inhibition ([8]; at 50.0 µM): 96% (active)
growth inhibition ([8]; at 100.0 µM): -4%
growth inhibition ([9]; at 1.2 µM): 2%
growth inhibition ([9]; at 3.7 µM): 3%
growth inhibition ([9]; at 11.0 µM): 3%
growth inhibition ([9]; at 33.0 µM): 3%
growth inhibition ([9]; at 100.0 µM): 1%
growth inhibition [10, 17]: 1%
growth inhibition [10, 18]: 91% (active)
growth inhibition ([10]; at 50.0 µM): 95.8% (active)
growth inhibition ([11]; at 1.2 µM): -11%
growth inhibition ([11]; at 3.7 µM): -1%
growth inhibition ([11]; at 11.0 µM): 1%
growth inhibition ([11]; at 33.0 µM): -6%
growth inhibition ([11]; at 100.0 µM): -7%
growth inhibition [12, 17]: 35%
growth inhibition [12, 18]: 95% (active)
growth inhibition ([12]; at 50.0 µM): 90.8% (active)
growth inhibition ([13]; at 1.2 µM): -2%
growth inhibition ([13]; at 3.7 µM): -8%
growth inhibition [13, 17]: 67%
growth inhibition ([13]; at 11.0 µM): 0%
growth inhibition ([13]; at 33.0 µM): -1%
growth inhibition [13, 18]: 99% (active)
growth inhibition ([13]; at 50.0 µM): 95.7% (active)
growth inhibition ([13]; at 100.0 µM): -1%
growth inhibition ([14]; at 1.2 µM): -1%
growth inhibition ([14]; at 3.7 µM): -1%
growth inhibition ([14]; at 11.0 µM): 0%
growth inhibition ([14]; at 33.0 µM): -1%
growth inhibition ([14]; at 100.0 µM): -1%
growth inhibition ([15]; at 1.2 µM): -1%
growth inhibition ([15]; at 3.7 µM): -1%
growth inhibition ([15]; at 11.0 µM): -2%
growth inhibition ([15]; at 33.0 µM): -3%
growth inhibition ([15]; at 100.0 µM): 0%
growth inhibition ([1]; at 1.2 µM): 2%
growth inhibition ([1]; at 3.7 µM): 3%
growth inhibition ([1]; at 11.0 µM): 1%
growth inhibition ([1]; at 33.0 µM): 4%
growth inhibition ([1]; at 100.0 µM): -1%
growth inhibition [2, 17]: 12%
growth inhibition [2, 18]: 97% (active)
growth inhibition ([2]; at 50.0 µM): 94.3% (active)
growth inhibition ([3]; at 1.2 µM): 11%
growth inhibition ([3]; at 3.7 µM): 8%
growth inhibition ([3]; at 11.0 µM): 14%
growth inhibition ([3]; at 33.0 µM): 15%
growth inhibition ([3]; at 100.0 µM): 20%
